Laboratory results published in the supplement of paper PMC12632987.
Whole data set: some 4,500 sequences, median “median log2 fold change of GCK-ALFA target abundance (FLAG IP / Myc IP barcode read proportion)” near 0.078, cut for the lowest 2% near -0.6. The entries come from a sample that favours the lowest values as a whole.

B1: GBRAP_128_3486 (protein)
chain: STEEVVAKTKELMEKIKNSSLEEVEEIARELVELLGQADPESREAATEVILEKLKELSAEKLEILADVLRERQPELDPFGAEQAAEIQVEALNEAEEKEE
B2: GBRAP_52_6312 (protein)
chain: MHERMRELAEELLELMLAGDREGARALAREIVATLSEEELLLLAEELAELAEELDEEELEKAAELLFILEDEMEAAGVDERVIAEMLGIIITAIYKAEQK
B3: GBRAP_52_6313 (protein)
chain: MREEMRAQAEELLALMLAGDRDGARALAEELVATLSEEELLLLAEELAKLSETLNAEELDKAMELLEILEDVMEEAGVDERVIAEIRGIVITAIYKAEQK
B4: GBRAP_96_7095 (protein)
chain: MLEEAKKLVKELIKALDTDPEKAEELAKKLLEFPVEVVTEALVEVVKKPEDAAKIAKLLLKLGDEKAEEVLLEAAEKAPGDISKAIIDAMEAYEKEQEAA
B5: GBRAP_128_3565 (protein)
chain: STAELVAEARALLAAIKAADAEEARALAERLADLIAAASPEARAAIVETILARLPELTAEQLDILADVFAARRATADPAVAEALAEIQVEALNVREEKEE
B6: GBRAP_14_3799 (protein)
chain: MEEREKAIEEITEETLEILEEILADAPEEVRERVLELVEEARERIIKEKLSPDEIAELEDELLEEVAKILADAPPEVRAQVLAAISVGMGEIILEVEELE
B7: GBRAP_160_4163 (protein)
chain: MEEAEELIKEVEEETKEAIELIEGESIEQRKVIIAGHFGVIIMTLFESDVVSDEVVDFAVELRDELVKWIDENPDASLEEIKKKIKEAEKKIKEKIKKDA
B8: GBRAP_35_5613 (protein)
chain: EDVQLAVDSFVDMAEAIIELIPEIDDETLAALAQSLIKFAKSLLKEEKNNKEALEKIKEAMEKLLEALKKYRSDNPLIQKVAKEVQEVIKEAEKAIKEVK
B9: GBRAP_52_5915 (protein)
chain: MSAELEAKLDEMLAAVKAGKLEEARAIAREIVESLDDEELRELVELFAERVRAAPLEDLPAWWRLAEILAEELEEAGKDEVLADDLLNRTAAAIYEKLQA
B10: GBRAP_160_4375 (protein)
chain: SEELKELIKEIEELKKEFEELAKDLSPEEVKILAKGVLSEIAALVFENEAVSEETKDKIMEIIDKALEELDKLKDASPEEIVAVTTEAVNEIIELIKKEI
B11: GBRAP_14_3854 (protein)
chain: MEKLIAAVKKTAEAAIEFAKELLPEHAEEVGKKIKELAEKIIEKIKKENLNKEEVAELIRKMAEELGKFIKEKGYASDEEIAAFKAFIENEALLELEKVE
B12: GBRAP_52_5907 (protein)
chain: MKEELEKILNEIIEAVKAGKLEEARKIARELAEKYDDETLEEFIELFAEMVLEAPEEDLPYYWKAAEILAEEFEREGKDEVLADLLLSRTAAAIYEKLQR
B13: GBRAP_26_5463 (protein)
chain: MDEAFRAALDAVDAAAATLPNPNAAAAVTAEAATVLEELEEAIEAGEDIAAAVAAARDELLAAARAIGEEEGLPAATIAAMEATLTAIFDALEAALKAAA
B14: GBRAP_26_5467 (protein)
chain: MDAAFAAARDRIDAIAAKLPDPRAAAALRALADTELLELEERIEAGEDIDAAVDAARDAFLAEAREILEDAGLPEELIAKTLAEFEAVFDDLRAALKAAQ
B15: GBRAP_52_6357 (protein)
chain: KLEEALALLERALEAMLAGREDEARAILREIVETYDDETILAAFERLAEKILGKSVEEAEAFLDLALLLADVMDELGRDEAVGDEIEAIAAKAYMTVLEK
B16: GBRAP_160_3973 (protein)
chain: SEEVEELKKEIKELFDEAKKLIEGESYEERLTIIKVMVGDILLLADENPLISDEVEDKIDEIGDELIETIEKNPDLTDEEIKKLIDEAEEKILKTIDEAF
B17: GBRAP_43_5767 (protein)
chain: SKELVEGAFETAILLLEDPSISEETKVKAIIAAMELAADEGYVDKELLEKVVELAGKTLSKESLEKILKAAKKLAKEYPESKEAFEEAAKKLEEAIAKKE
B18: GBRAP_64_6486 (protein)
chain: EEEIKKLHEETLKQAKKLVELLKDSSEELQKQAKEVLELIEKSKEASLEEAAKLLAEAAKLLNELLKSPELTEEQKDQVAETLDLVSELLWLVVEKELEK
B19: GBRAP_52_5904 (protein)
chain: MREELRAQVEEMLALVRAGDLEGARALAREIAETLNDEELRLLIEEVAALVREAPLEELPAWWRLAEIMAEAFEEAGKDEVLADDLLAATAAAIHERLQR
B20: GBRAP_184_5166 (protein)
chain: MIKEFEIKIENVEEAKEKIEEIKKEVEGLKAELYVIVETKELTVEIAKAILEGLKEMKEKGYVTSITVEFTGKIDEETLDVAVKLADEAGVKLVIAIDEE
B21: GBRAP_139_3707 (protein)
chain: SALEELIAEARRLTREMREDPEAALEALVELLLSVSEEELEVLVEAIAEELSRLPLDEAEELADRLLELVEERFKDEDKIDIVEAVLNGALARKAAEEEA
B22: GBRAP_128_3416 (protein)
chain: ADAALVAKAKELLEKMKTADAATAAALADEIAALIAAADLETAEAIAEVIEEELPKLTAEQLDILADALRAALPAASPEKAEILAGVLVDALNEAEEKEE
B23: GBRAP_26_5474 (protein)
chain: VEEEVEAALKEMEKLLKELLDPETAAAATASAFTIVEEAVEEMKKNAKDKEKLKKAAEKAVKEIAADLETLGVDADTRAKIVAKAKAELEKIVKAIEKEA
B24: GBRAP_160_4004 (protein)
chain: SEKIEKLIKEIEELVEETIEWMEGLSPEERLTLVRGTVGEIIQLAIESEEVSDESEEKIAELGDETIERVEENKDASLEVWKEILEEFLEKVKKILKEDE
B25: GBRAP_137_3676 (protein)
chain: SKVEIEIKEEDGLVEITVTVYDPEKAEETEEKLLDIAHEVGALAVAIKRNEDGSLEITIVVPEEKGEEAEKKVLELAKEYDEVIIKKEKDGKTEEEVIKK
B26: GBRAP_35_5582 (protein)
chain: DDVEIILETARDFAEAAIEALKGDDLEEAIRMTEAFVRAAELAIEDLKNDLEALKELAKLLEEVLKAAKEYASDNPEMQKNIERLEELLKRAKELAKKVE
B27: GBRAP_166_4971 (protein)
chain: MQEELVEEFKKYIDELAEKMKTANHEEKLELLAEAAEKLKELIEKGLSDEDLKELIEYLIKKAKEVGISTSEVYGALTIIADLNEEQIDILEEAIKKVEK
B28: GBRAP_106_2558 (protein)
chain: SKKETAEKIYKEMLEEAKKEIAEHEAWLAKHRSQLTPEEIRAINQYLRDYLVAKLLRKMIEAGIITKEEAKEILEEVRKRKDLDPLEALEYAGKLVLEKI
B29: GBRAP_78_6731 (protein)
chain: ELEKLLEEAIKVASEAAKLAVKQASNEVIAEIVEALSHLEEALELVEEGGEKEEILEELEKALEHLKEALKLLPESLTEIKKLLEEAIKLVEEAIKEVKK

target: GABARAP, O95166; test: median log2 fold change of GCK-ALFA target abundance (FLAG IP / Myc IP barcode read proportion) (log2 ratio); each designed protein is fused to an ALFA-tag nanobody in HEK293 cells to bring the named protein to FLAG-tagged glucokinase (GCK); Myc marks an untargeted standard; higher = target protein stabilised (more abundant); settings: target protein: 3xFLAG-MCP-GCK-ALFA reporter; HEK293 landing pad (RPLP)
Procedure, shortened: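 An ALFA-nanobody-fused binder library was recombined into HEK293 landing-pad cells and induced with 2 μg mL^−1 doxycycline. Cells were transfected with a plasmid expressing a FLAG-tagged target and a Myc-tagged standard. After 48 h, lysates underwent anti-FLAG and anti-Myc immunoprecipitation, and circular RNA barcodes were reverse transcribed, amplified and sequenced. Target abundance is the per-binder median log2 ratio of FLAG to Myc barcode read proportions. Barcodes needed ≥10^−7 proportion in both replicates, binders ≥3 barcodes per replicate, and a 10^−6 pseudocount was added; the two replicates were pooled.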

Sequence of GABARAP, O95166 (O95166 whole entry, the tested form may be a part): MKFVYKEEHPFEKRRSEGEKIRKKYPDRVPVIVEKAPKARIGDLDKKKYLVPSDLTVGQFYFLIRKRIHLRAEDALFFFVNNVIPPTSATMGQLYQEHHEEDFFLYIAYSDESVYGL

| Binder | median log2 fold change |
| --- | --- |
| B1 | 0.224 |
| B2 | -0.795 |
| B3 | -0.0291 |
| B4 | 0.344 |
| B5 | 0.318 |
| B6 | -0.611 |
| B7 | 0.215 |
| B8 | -0.07 |
| B9 | -0.669 |
| B10 | 0.194 |
| B11 | 0.381 |
| B12 | -0.881 |
| B13 | 0.261 |
| B14 | 0.199 |
| B15 | -0.492 |
| B16 | -0.605 |
| B17 | 0.243 |
| B18 | 0.19 |
| B19 | -0.644 |
| B20 | 0.0333 |
| B21 | -0.0884 |
| B22 | 0.247 |
| B23 | 0.241 |
| B24 | -0.827 |
| B25 | 0.249 |
| B26 | 0.182 |
| B27 | -0.0848 |
| B28 | -0.711 |
| B29 | 0.0787 |
